High-throughput results (PubChem)
Giardia killer: Giardia lamblia killing. Giardia lamblia trophozoite viability. activity change, % at 7.66 µM, hits read low. 340,000 tested, 0.15% active. AID 540267; in the data active means activity change below about -80%; inconclusive means between about -30% and that limit;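 further: parasites exposed to compound for two days anaerobically before the ATP read; on the % scale 0 is the no-effect control and ±100 the full control effect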
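Giardia trophozoites, 100 cells per well, were exposed to compounds for 48 hrs at 37 deg C under anaerobic conditions; viability was then read as ATP content by bioluminescence after 15-30 min at room temperature.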
BCR signal inh: inhibitors of chronic active B-cell receptor signaling | Potency, µM (doses to about 46.1 µM), for inactives: at the highest dose activity change, negative = inhibition, usual class: inhibitors | AID 493014 | 340,000 tested, 0.05% active | ABC-DLBCL IkBa-CBG/CBR reporter, luminescence ratio, 4 h; active means well fitted inhibition curve with a large enough effect in the signal ratio, with a control signal flat, not every such curve was filed as active; inconclusive means small, poorly fitted or top-dose-only effect, or effect the other way, or a change in a side signal; the % refers to the signal ratio;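 further: potency means the concentration at half of the fitted maximal effect; plate controls were basal doxycycline-induced cells for no effect and cells given 10 µM MG132 for full effect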
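TMD8 human ABC-DLBCL cells with doxycycline-inducible IκBα–green luciferase fusion and unfused red luciferase, in 0.5% FBS medium; compounds up to 46 uM, 4 h at 37C. Green/red luminescence ratio, filter-overlap corrected, fitted to concentration-response curves.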
RORg inh: blocks mouse ROR gamma transcriptional activity | P51450 | Drosophila S2 Gal4-RORgamma UAS-luciferase reporter, 20 h | AID 2551 | Potency, µM (doses to about 53.6 µM), inactives show at the top dose activity change, negative = inhibition, hits mostly inhibitors | 310,000 tested, 5.4% active; further: potency means the concentration at half of the fitted maximal effect; on the % scale 0 is the no-effect control and ±100 the full control effect; nearly all actives have a fitted effect of over 60% in size
Target sequence (P51450 whole entry, looked up, the tested form may be a part): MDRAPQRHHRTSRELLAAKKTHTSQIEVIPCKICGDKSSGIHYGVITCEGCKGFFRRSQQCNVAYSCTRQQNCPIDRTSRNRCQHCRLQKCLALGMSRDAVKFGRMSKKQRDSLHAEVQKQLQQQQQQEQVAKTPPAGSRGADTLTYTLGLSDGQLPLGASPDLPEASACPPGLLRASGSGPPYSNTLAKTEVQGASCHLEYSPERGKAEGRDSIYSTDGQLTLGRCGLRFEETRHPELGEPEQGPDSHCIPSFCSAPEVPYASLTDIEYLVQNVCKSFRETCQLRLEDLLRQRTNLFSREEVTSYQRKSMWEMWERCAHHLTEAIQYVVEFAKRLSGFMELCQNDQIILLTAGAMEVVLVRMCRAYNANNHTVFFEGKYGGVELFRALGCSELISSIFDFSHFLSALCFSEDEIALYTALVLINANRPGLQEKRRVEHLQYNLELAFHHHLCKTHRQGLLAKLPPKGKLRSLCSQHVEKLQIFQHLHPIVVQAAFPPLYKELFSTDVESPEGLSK
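Drosophila S2 cells stably expressing Gal4-DBD/mouse RORγ fusion under metallothionein promoter plus UAS-luciferase; compound 1 h, then 700 uM CuSO4 induction for 20 h at ambient temperature; inhibition read as reduced luminescence.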
SW480 rerep: inducers of DNA re-replication in SW480 colon cancer cells | SW480 DNA re-replication, Hoechst DNA content imaging, 48 h | Potency, µM (titrated, usually from 46.1 µM), for the others: top-dose re-replication activation, hits mostly activators | 340,000 tested, 1.8% active; further: potency means the concentration at half of the fitted maximal effect; % of control where 0% means no effect; nearly all actives have a fitted effect of over 55% in size
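First, 250 cells per well were seeded. Next, compound or vehicle (23 nL) was pinned in, plates sat 48 hr at 37 C. Finally Hoechst was added for 40 min before fluorescence scanning.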
MCF10A rerep: induces DNA re-replication in MCF 10a normal breast cells; MCF 10A DNA re-replication, Hoechst nuclear intensity, 48 h; Potency, µM (highest dose often 46.1 µM), for inactives: at the highest dose activity, positive = re-replication, actives largely listed as activators; 350,000 tested, 2.9% active; AID 624296; further: potency means the concentration at half of the fitted maximal effect; % of control where 0% means no effect; nearly all actives have a fitted effect of over 50% in size
Gal4-VP16 FLuc: counter-screen for ROR gamma inhibitors: Gal4-VP16 reporter. Potency, µM (series often up to 53.6 µM), for inactives: at the top dose activity, negative = inhibition, hits mostly inhibitors. AID 2546. 310,000 tested, 3.5% active. Drosophila S2 Gal4-VP16 UAS-luciferase, luminescence, 20 h;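 further: Gal4-VP16 expression switched on by copper sulfate through the metallothionein promoter; potency means the concentration at half of the fitted maximal effect; on the % scale 0 is the no-effect control and ±100 the full control effect; nearly all actives have a fitted effect of over 50% in size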
* = called active by the depositor; ? = inconclusive; · = no result shown; [ ] = remark or other dose. In the library only some 8.3% were active in any assay of this set; here they are far more common. Unless noted, the call rests on the fitted dose curve; in most records, active means well fitted curve in the direction sought with a large enough effect; inconclusive means small, poorly fitted or top-dose-only effect, or another doubt; inactive means no such curve, though single readings can be large; an effect the other way counts as inactive or inconclusive.

SMILES	Giardia killer	BCR signal inh	RORg inh	SW480 rerep	MCF10A rerep	Gal4-VP16 FLuc
Fc1ccc(-n2c(=S)[nH]c3cccnc32)cc1	1	0%	?	2%	12%	?
CCC1=NN(C(=O)c2ccc(Br)cc2)C(O)(c2ccc(C)cc2)C1 (centres undefined)	4	?	13µM*	-1%	15%	11µM*
Cc1cnc(NC(=O)c2ccc(OCC3CCCO3)cc2)s1 (centres undefined)	?	?	7.9µM*	5%	14%	?
CS(=O)(=O)Nc1c(O)ccc2c1CCC[C@H]2C1=NCCN1	·	·	1%	·	·	6%
COc1cc2oc(=O)cc(-c3ccc(-c4ccc(N(C)C)cc4)cc3)c2c(OC)c1OC	0	-1%	?	-27%	1µM*	-19%
CN(C(=O)c1ccc(NC(=O)Cc2cccc(NC(=O)C3CCN(C(=O)c4ccccc4)CC3)c2)cc1)C1CCCC1	7	?	·	11%	?	·
CC(C)(C)C(=O)Nc1ccc(C(=O)N/N=C/c2ccccc2OC(=O)c2ccccc2)cc1	13	6%	6.3µM*	?	?	?
S=c1[nH]nc2sc3ccccc3n12	14	·	·	-1%	-14%	·
CC(=O)NN1C(=O)c2ccc3c4c(ccc(c24)C1=O)C(=O)N(NC(C)=O)C3=O	1	7%	11µM*	?	?	11µM*
CCCCn1c(N)c(N(CCC(C)C)C(=O)C2=NN(c3ccccc3)C(=O)CC2)c(=O)[nH]c1=O	-12	0%	·	-23%	6%	·
CCc1ccc(S(=O)(=O)N2CC(=O)Nc3ccccc32)cc1	2	-18%	10%	?	-6%	6%
Nc1ccc(-n2nc3ccccc3n2)cc1	?	·	·	?	23µM*	·
O=C(OCCN1CCCCC1)c1ccccc1Cl	27	0%	-10%	1%	-1%	4%
COc1ccc(Cc2nnc(NC(=O)CSc3ccc(Cl)cc3)s2)cc1OC	·	5%	13µM*	·	·	?
CC(C)C(=O)Nc1cccc(NC(=S)NC(=O)c2cccs2)c1	-18	?	-40%	-2%	-2%	?
CCCc1ccc(OCc2ccc(C(=O)N3CCN(c4ccccn4)CC3)o2)c(OC)c1	16	?	-25%[0.365 µM]	12%	9.2µM*	·
Fc1cc(Br)ccc1NC(=S)NCCc1ccccc1	6	1%	7.9µM*	11%	2%	?
CC(=O)NC(=O)c1ccc(-c2ccc(Cl)cc2)o1	-2	?	21%	-13%	-1%	?
COC(=O)CCC(=O)N1CCCC(CO)(Cc2ccccc2F)C1 (centres undefined)	-13	2%	-8%	-7%	3%	-9%
COc1ccc(-n2c(=O)c3c4c(sc3n(Cc3c(F)cccc3Cl)c2=O)CN(C(C)=O)CC4)cc1OC	·	2%	·	·	·	·
COc1cc([N+](=O)[O-])ccc1NC(=S)NC(=O)CC(C)(C)C	1	9%	10µM*	-45%	-13%	-6%
COc1ccccc1NC(=S)N(C(C)C)C(C)c1ccccn1 (centres undefined)	-7	0%	13µM*	-16%	-6%	-4%[10 µM]
C/C(CCc1ccccc1)=N\NC(=O)c1ccccc1[N+](=O)[O-]	-1	?	-16%	2%	0%	-4%
O=C(CCC1CCCCC1)Nc1cc(Cl)ccc1N1CCOCC1	-2	7%	·	?	?	·
Cc1nc([N+](=O)[O-])c(Br)n1CC(=O)c1ccccc1	-9	-4%	4µM*	?	?	?
SMILES	Giardia killer	BCR signal inh	RORg inh	SW480 rerep	MCF10A rerep	Gal4-VP16 FLuc
O=C(CCC1CCCCC1=O)c1ccccc1 (centres undefined)	7	3%	-4%	2%	1%	1%
CCN(C(=O)c1ccccc1F)c1nc(-c2ccc(OC)cc2)cs1	6	?	?	-2%	?	-10%
C/C(=N\NC(=O)c1cc(C)nc2ccccc12)c1ccncc1	-6	?	-17%	5.2µM*	12µM*	-8%
C=C(C)COc1ccc(-c2[nH]ncc2-c2ccc(Br)cc2)c(O)c1	4	?	7.9µM*	21µM*	9.2µM*	10µM*
O=C(CSc1ncnc2c1nnn2Cc1ccccc1F)N1CCN(c2ccccc2)CC1	4	-20%	30%	23%	21µM*	-1%
CCOc1ccc(C2C(=O)N(C3CCCCC3)CC(=O)N2Cc2ccc(F)cc2)cc1OC (centres undefined)	·	-11%	·	·	·	·
O=C(Nc1ccc2nc(-c3ccccc3)[nH]c2c1)c1ccco1	-7	?	?	-5%	5%	-7%[0.365 µM]
COc1ccccc1/C=C/C1(C(=O)NC2CCCC2)CC(=O)N1c1ccc(C)cc1 (centres undefined)	-5	-1%	?	?	18µM*	-2%
COc1cc(C(=S)N2CCN(c3cccc(Cl)c3)CC2)ccc1O	-5	-28%	28%	21µM*	15µM*	-15%
O=C(c1ccc(-c2nc3ccccc3s2)s1)N1CCOCC1	-84*	?	4.5µM*	2%	?	?
CC(C)OCCCn1c(=S)[nH]c2cc3c(cc2c1=O)OCO3	9	12%	4µM*	0%	0%	6.3µM*
Cc1ccc2c(c1)C=CC(C)N2C(=O)c1ccccc1 (centres undefined)	-5	-3%	9%	1%	30%	-4%
CC[C@H](C)[C@H](NC(=O)[C@H](CCC(=O)O)NC(=O)[C@H](C)NC(=O)[C@@H](NC(=O)[C@H](Cc1cnc[nH]1)NC(=O)[C@@H](NC(=O)[C@H](CCC(=O)O)NC(=O)[C@H](C)NC(=O)[C@@H](NC(=O)[C@H](CC(C)C)NC(=O)[C@H](Cc1cnc[nH]1)NC(=O)[C@H](Cc1cnc[nH]1)NC(=O)[C@H](CC(C)C)NC(=O)[C@H](Cc1c[nH]c2ccccc12)NC(=O)[C@H](Cc1ccccc1)NC(=O)[C@H](CCCNC(=N)N)NC(=O)[C@H](CCCNC(=N)N)NC(=O)[C@H](CCCNC(=N)N)NC(=O)[C@H](CC(C)C)NC(=O)[C@H](CC(=O)O)NC(=O)[C@H](CCC(N)=O)NC(=O)[C@@H](NC(=O)[C@H](CO)NC(=O)[C@H](CCCCN)NC(=O)CNC(=O)[C@H](CCCCN)NC(=O)[C@H](CC(=O)O)NC(=O)[C@H](Cc1cnc[nH]1)NC(=O)[C@H](CC(C)C)NC(=O)[C@H](CC(C)C)NC(=O)[C@H](CCC(N)=O)NC(=O)[C@@H](NC(=O)[C@H](CCC(=O)O)NC(=O)[C@H](CO)NC(=O)[C@@H](NC(=O)[C@H](C)N)C(C)C)[C@@H](C)CC)[C@@H](C)CC)[C@@H](C)CC)[C@@H](C)CC)[C@@H](C)O)C(=O)O	·	·	8%	·	·	-5%
C=CCn1c(=O)c2ccccc2n2c(=S)[nH]nc12	-18	?	-29%	-4%	13%	-6%
O=C(O)c1ccc(N=c2oc3cc(O)ccc3cc2C(=O)NCc2ccccc2)cc1	-5	?	-20%	244%	?	-14%
O=C(Oc1cccc([N+](=O)[O-])c1)c1ccc2c(=O)n3c(nc2c1)CCC3	9	-2%	·	-12%	-4%	·
